Measured values reported in PubChem BioAssay (NCI).
The panel holds about 79,000 compounds, 15% with a hit somewhere; the sample as a whole holds those more often. The source made the active and inactive calls. Rule as the data show it: active = growth inhibition above about 70%; inactive = the rest.

Key:
[1] = NCI Yeast Anticancer Drug Screen. Data for the rad52 strain (AID 147);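 also: 0% = growth of vehicle-treated control cultures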; conditions: S. cerevisiae rad52 mutant growth inhibition, hits give high values
Outline: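 Here a repair-compromised yeast strain receives each compound; its growth is then quantified and normalised to vehicle-only controls.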

[2] = NCI Yeast Anticancer Drug Screen. Data for the wt1 strain (AID 149);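 also: 0% = growth of vehicle-treated wt1 cultures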; conditions: S. cerevisiae wt1 strain (SPY 50644) growth inhibition, hits give high values
Outline: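 Vehicle-normalised growth inhibition; strain wt1; compound exposure.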

[3] = NCI Yeast Anticancer Drug Screen. Data for the mgt1 strain (AID 153); conditions: S. cerevisiae mgt1 mutant growth inhibition, hits give high values
Outline: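 Measured: inhibition of mgt1 yeast growth by compound, normalized to vehicle-treated cultures.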

[4] = NCI Yeast Anticancer Drug Screen. Data for the rad50 strain (AID 155);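 also: 0% = growth of vehicle-only cultures of the same strain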; conditions: S. cerevisiae rad50 strain growth inhibition, hits give high values
Outline: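 A DNA repair-deficient yeast mutant serves as the test organism; compound-induced growth inhibition is calculated against vehicle-treated cells.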

[5] = NCI Yeast Anticancer Drug Screen. Data for the mec2-1 strain (AID 157); conditions: S. cerevisiae mec2-1 strain, hits give high values
Outline: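 Using mec2-1 yeast: add compound, measure growth, express inhibition versus vehicle-treated cultures.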

[6] = NCI Yeast Anticancer Drug Screen. Data for the rad14 strain (AID 159);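 also: 0% = growth of vehicle-treated control cultures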; conditions: S. cerevisiae rad14 strain growth inhibition, hits give high values
Outline: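 Vehicle-treated cultures served as the baseline for growth inhibition of a DNA repair-mutant yeast strain exposed to each compound.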

[7] = NCI Yeast Anticancer Drug Screen. Data for the sgs1 mgt1 strain (AID 161);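 also: 0% = growth of cultures given vehicle only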; conditions: S. cerevisiae sgs1 mgt1 strain, hits give high values
Outline: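 Percent growth inhibition was derived by comparing compound-exposed mutant yeast with vehicle-exposed cultures. The strain carries alterations in DNA damage repair.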

[8] = NCI Yeast Anticancer Drug Screen. Data for the CLN2oe strain (AID 163);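 also: 0% = growth of vehicle-only control cultures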; conditions: S. cerevisiae CLN2oe strain, hits give high values
Outline: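 Whole-cell yeast growth assay. A strain engineered for altered cell-cycle control received compound, and inhibition relative to vehicle-treated cultures was recorded.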

[9] = NCI Yeast Anticancer Drug Screen. Data for the cln2 rad14 strain (AID 165);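 also: 0% = growth equal to vehicle treated cultures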; conditions: S. cerevisiae cln2 rad14 strain, hits give high values
Outline: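 Yeast strain cln2 rad14, bearing defects in cell cycle control and DNA repair, serves as the test system; values reflect growth inhibition compared with vehicle.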

[10] = NCI Yeast Anticancer Drug Screen. Data for the bub3 strain (AID 167); conditions: S. cerevisiae bub3 mutant strain, hits give high values
Outline: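 Inhibition values come from growth of compound-treated mutant yeast normalised to vehicle-treated controls.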

[11] = NCI Yeast Anticancer Drug Screen. Data for the mlh1 strain (AID 171);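 also: 0% = growth of vehicle-treated control cultures of the same strain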; conditions: S. cerevisiae mlh1 strain growth inhibition, hits give high values
Outline: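 A yeast strain with a defined genetic lesion serves as the test organism. Cultures receive compound or vehicle, and growth is measured.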

[12] = NCI Yeast Anticancer Drug Screen. Data for the mlh1 rad18 strain (AID 175); conditions: S. cerevisiae mlh1 rad18 strain growth inhibition, hits give high values
Outline: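 Steps: expose repair-defective yeast to compound; measure growth; express inhibition against vehicle-treated controls.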

[13] = NCI Yeast Anticancer Drug Screen. Data for the rad18 strain (AID 177); conditions: S. cerevisiae rad18 mutant growth inhibition, hits give high values
Outline: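 Measured value is growth inhibition of a yeast strain bearing a DNA repair alteration, referenced to vehicle-treated cells.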

[14] = at 5.0 µM (retest, dose inferred, filed as 0.5)
[15] = at 50.0 µM (retest, dose inferred, filed as 5.0)

Measured: growth inhibition

Cc1c([N+](=O)[O-])oc2ccc3ccccc3c12
inactive: [1]; at 1.2 µM 23% | [1]; at 3.7 µM 50% | [2]; at 1.2 µM 2% | [2]; at 3.7 µM 2% | [2]; at 11.0 µM 4% | [2]; at 33.0 µM 11% | [2]; at 100.0 µM 21% | [3]; at 1.2 µM -8% | [3]; at 3.7 µM -1% | [3]; at 11.0 µM 3% | [3]; at 33.0 µM 8% | [3]; at 100.0 µM 22% | [4]; at 1.2 µM 26% | [4]; at 3.7 µM 48% | [4]; at 11.0 µM 69% | [5]; at 1.2 µM 6% | [5]; at 3.7 µM 6% | [5]; [14] 18% | [5]; at 11.0 µM 21% | [5]; at 33.0 µM 51% | [6]; at 1.2 µM 43% | [8]; at 1.2 µM -6% | [8]; at 3.7 µM -8% | [8]; at 11.0 µM -6% | [8]; at 33.0 µM 3% | [8]; at 100.0 µM 6% | [10]; at 1.2 µM -11% | [10]; at 3.7 µM -17% | [10]; [14] -66% | [10]; at 11.0 µM -11% | [10]; at 33.0 µM -18% | [10]; [15] -11% | [10]; at 50.0 µM 12.4% | [10]; at 100.0 µM 0% | [11]; at 1.2 µM -1% | [11]; at 3.7 µM 1% | [11]; at 11.0 µM -2% | [11]; at 33.0 µM 15% | [11]; at 100.0 µM 35%
active: [1]; at 11.0 µM 86% | [1]; at 33.0 µM 94% | [1]; at 100.0 µM 92% | [4]; [14] 70% | [4]; at 33.0 µM 88% | [4]; [15] 90% | [4]; at 50.0 µM 87% | [4]; at 100.0 µM 92% | [5]; [15] 90% | [5]; at 50.0 µM 94.8% | [5]; at 100.0 µM 91% | [6]; at 3.7 µM 84% | [6]; at 11.0 µM 86% | [6]; at 33.0 µM 96% | [6]; at 100.0 µM 93% | [7]; [14] 76% | [7]; [15] 92% | [7]; at 50.0 µM 84.4% | [9]; [14] 81% | [9]; [15] 96% | [9]; at 50.0 µM 97% | [12]; [14] 82% | [12]; [15] 94% | [12]; at 50.0 µM 95.3% | [13]; at 1.2 µM 95% | [13]; at 3.7 µM 96% | [13]; at 11.0 µM 96% | [13]; at 33.0 µM 95% | [13]; at 100.0 µM 94%

CC[C@]1(O)CC(OC2CC(N(C)C)C(O)C(C)O2)c2c(cc3c(c2O)C(=O)c2c(O)cccc2C3=O)[C@@H]1C(=O)OC (stereo partly drawn)
active: [1]; at 3.7 µM 77% | [1]; at 11.0 µM 86% | [1]; at 33.0 µM 94% | [1]; at 100.0 µM 96% | [2]; at 33.0 µM 91% | [2]; at 100.0 µM 96% | [4]; at 3.7 µM 75% | [4]; at 11.0 µM 87% | [4]; at 33.0 µM 96% | [4]; [15] 95% | [4]; at 50.0 µM 91.6% | [4]; at 100.0 µM 97% | [5]; at 33.0 µM 79% | [5]; [15] 95% | [5]; at 50.0 µM 93% | [5]; at 100.0 µM 95% | [6]; at 33.0 µM 81%
inactive: [1]; at 1.2 µM 31% | [2]; at 1.2 µM -2% | [2]; at 3.7 µM -4% | [2]; at 11.0 µM -1% | [4]; at 1.2 µM 33% | [4]; [14] 50% | [5]; at 1.2 µM -16% | [5]; at 3.7 µM -14% | [5]; [14] 4% | [5]; at 11.0 µM 7% | [6]; at 1.2 µM -12% | [6]; at 3.7 µM -18% | [6]; at 11.0 µM 0%
